Experimental findings from PubChem BioAssay AID1984 (Sanford-Burnham Center for Chemical Genomics, 2009) are described below.

In all, about 290,000 compounds went through this assay and about 35 (0.01%) were called active. This is one part of a sample in which actives are shown more often than they occur.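 The calls were made as follows: active = EGFP signal decrease of at least 30% at 10 µM or well 3 SD below plate mean, unless failing retest; inactive = the rest, including hits failing retest or dose response.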

p/CIP-EGFP fusion (nuclear receptor coactivator 3, mouse), sequence (Q05BA5 1-1403): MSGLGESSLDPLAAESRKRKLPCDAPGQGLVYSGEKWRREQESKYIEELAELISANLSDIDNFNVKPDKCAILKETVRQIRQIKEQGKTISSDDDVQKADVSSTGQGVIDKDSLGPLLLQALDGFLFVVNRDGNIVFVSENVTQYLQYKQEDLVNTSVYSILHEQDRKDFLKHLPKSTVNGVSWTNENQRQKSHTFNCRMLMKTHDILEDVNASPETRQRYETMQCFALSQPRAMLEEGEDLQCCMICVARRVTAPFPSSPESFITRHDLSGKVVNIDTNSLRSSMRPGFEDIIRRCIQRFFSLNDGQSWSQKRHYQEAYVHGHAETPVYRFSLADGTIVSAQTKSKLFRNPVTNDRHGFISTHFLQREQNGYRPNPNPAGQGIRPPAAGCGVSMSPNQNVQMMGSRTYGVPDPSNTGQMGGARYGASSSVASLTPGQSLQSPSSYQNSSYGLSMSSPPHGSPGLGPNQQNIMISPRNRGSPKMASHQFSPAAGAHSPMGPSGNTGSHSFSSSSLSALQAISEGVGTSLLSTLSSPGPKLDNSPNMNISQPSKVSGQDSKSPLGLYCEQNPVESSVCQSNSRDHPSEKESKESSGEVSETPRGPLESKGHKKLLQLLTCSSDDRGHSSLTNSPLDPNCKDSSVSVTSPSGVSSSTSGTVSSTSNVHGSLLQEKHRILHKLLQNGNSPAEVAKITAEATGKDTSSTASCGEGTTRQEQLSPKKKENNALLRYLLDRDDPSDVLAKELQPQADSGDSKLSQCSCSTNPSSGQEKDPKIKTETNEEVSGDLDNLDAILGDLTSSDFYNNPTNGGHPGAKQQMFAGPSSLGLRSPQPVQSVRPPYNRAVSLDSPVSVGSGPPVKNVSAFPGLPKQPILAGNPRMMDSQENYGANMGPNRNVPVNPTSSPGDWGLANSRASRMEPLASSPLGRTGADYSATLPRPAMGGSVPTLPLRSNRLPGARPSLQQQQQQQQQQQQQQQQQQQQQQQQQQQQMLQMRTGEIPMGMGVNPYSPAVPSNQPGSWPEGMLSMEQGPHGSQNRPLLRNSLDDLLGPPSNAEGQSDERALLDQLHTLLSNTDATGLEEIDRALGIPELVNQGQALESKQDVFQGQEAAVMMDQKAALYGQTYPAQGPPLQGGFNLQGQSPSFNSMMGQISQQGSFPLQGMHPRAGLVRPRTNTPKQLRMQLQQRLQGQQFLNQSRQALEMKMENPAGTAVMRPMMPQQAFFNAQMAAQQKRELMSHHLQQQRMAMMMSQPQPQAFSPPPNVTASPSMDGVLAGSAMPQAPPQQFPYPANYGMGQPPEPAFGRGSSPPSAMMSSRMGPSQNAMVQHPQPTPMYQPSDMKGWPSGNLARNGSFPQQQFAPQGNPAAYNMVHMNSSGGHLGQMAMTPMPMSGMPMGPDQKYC

This assay concerns the target p/CIP-EGFP fusion (nuclear receptor coactivator 3, mouse) (UniProt Q05BA5). Nature of the assay: p/CIP-EGFP fusion destabilizers, primary screen, fluorescence, F442A cells (AID 1984). Conditions: 16 h, at 10 µM, hits give high values.
With `CC(=O)c1cccc(NC(=O)C2CCN(C(=O)c3ccccc3Cl)CC2)c1`, the decrease of EGFP signal was 4.2% (inactive). Regarding `NC(=O)C(Cc1ccccc1)NC(=O)C12CC3CC(CC(C3)C1)C2` (stereo not drawn), the decrease of EGFP signal is -4.8% (inactive). The value for `C/C(=N\NC(=O)c1ccc2ccccc2c1)c1cccnc1` was -18.3% (inactive).

Regarding `Cc1cc(C)c2nc(N3CCC(C(=O)NCCN4CCOCC4)CC3)sc2c1`, the decrease of EGFP signal is -53.2% (inactive). The value for `COc1cc(CCC(=O)Nc2ccncc2Cl)cc(OC)c1OC` was -2.4% (inactive); that for `COc1ccccc1CN1CCN(Cc2cc(OC)c(OC)cc2OC)CC1` was -13.1% (inactive). The value for `COCCNC(=O)CSc1nc2sccc2c(=O)n1-c1ccccc1` was -15.6% (inactive); that for `CC(=O)c1cccc(NC(=O)CN2C(=O)c3cccnc3Oc3ccc(Cl)cc32)c1` was -7.6% (inactive). The value for `CCCCC(=O)Nc1nnc(S(=O)(=O)N(C)Cc2ccco2)s1` was 0.2% (inactive); that for `Cc1cc(C)cc(OCC(=O)Nc2cc(NC(=O)COc3cc(C)cc(C)c3)cc(C(=O)O)c2)c1` was 13.4% (inactive). Take `CCOC(=O)c1c(S(=O)(=O)NCC(=O)Nc2ccc(C)cc2)c(C)n(C)c1C`: the decrease of EGFP signal is 3.3% (inactive). The value for `CS(=O)(=O)c1ccccc1C(=O)Nc1ccc2sccc2c1` was -7.2% (inactive); that for `CC(=O)N1CCOc2ccc(S(=O)(=O)N3CCC(C(=O)Nc4ccccc4F)CC3)cc21` was 11.8% (inactive); that for `COc1ccc(NS(=O)(=O)c2ccc(N3CCN(CCO)CC3)c([N+](=O)[O-])c2)cc1` was -28.7% (inactive).

Take `NC(=O)c1ccc(Nc2ccc3c(c2)CCC3)c([N+](=O)[O-])c1`: the decrease of EGFP signal is -5% (inactive).

For `COCCCN1C(=O)c2ccc(C(=O)OCC(=O)NCc3ccccc3OC)cc2C1=O`, the decrease of EGFP signal was -12.5% (inactive). Take `CCCC1(C(=O)OCC)NC(c2ccc(N(C)C)cc2)C2C(=O)N(c3ccc4c(c3)OCCO4)C(=O)C21` (stereo not drawn): the decrease of EGFP signal is -13.2% (inactive). The value for `Cc1cccc(NC(=O)c2ccc([N+](=O)[O-])o2)c1` was 1.2% (inactive). The value for `COc1cccc(OCC(O)CNC(=O)c2oc3c(C)c(C)ccc3c2C)c1` (stereo not drawn) was -15.6% (inactive).

Turning to `CCCN(CCC)c1nc2c(C)cccn2c(=O)c1/C=C1/SC(=S)N(Cc2ccco2)C1=O`, the decrease of EGFP signal is -656% (inactive). For `Cn1nccc1C(=O)NC1CCCc2c1cnn2-c1ccc(F)cc1F` (stereo not drawn), the decrease of EGFP signal is -26.2% (inactive). Take `COc1ccc(-c2n[nH]c3c2CN(C(=O)c2ccc(F)cc2)CC3)cc1`: the decrease of EGFP signal is -14.3% (inactive).

In the case of `CC(C)CCOc1ccc(C(=O)C[N+]2(C)CCOCC2)cc1`, the decrease of EGFP signal is -10% (inactive).

With `Cc1nc2nc(SCC(=O)Nc3cccc(F)c3)[nH]c2cc1Br`, the decrease of EGFP signal was -0.1% (inactive).

Turning to `CC(=O)[C@@]12O[C@@H]1C[C@H]1[C@@H]3CC[C@H]4C[C@@H](O)CC[C@]4(C)[C@H]3CC[C@@]12C`, the decrease of EGFP signal was -26.4% (inactive).

For the molecule `CC(C)(C)C1CCc2c(sc3nc(SCC(N)=O)nc(N)c23)C1` (stereo not drawn), the decrease of EGFP signal was -4.6% (inactive). Turning to `O=C(CCc1nnc(Cc2ccc3c(c2)OCO3)o1)NCCc1ccccc1Cl`, the decrease of EGFP signal is -7.8% (inactive).

On to `CC(C)(C)c1ccc(C(=O)N2CCN(CCNC(=O)C(=O)Nc3ccc(F)cc3)CC2)cc1`, for which the decrease of EGFP signal was -21.5% (inactive). The value for `C=CCNC(=O)COC(=O)CNC(=O)c1cc(Cl)cc([N+](=O)[O-])c1` was 32% (active). The value for `COc1ccc(C(=O)NC(=S)NC2CCCCC2)cc1` was -9.4% (inactive); that for `O=C(OCC(=O)N1CCN(C(=O)c2ccco2)CC1)c1cccc(O)c1` was 2.2% (inactive). The value for `COc1ccc(C(=O)NC(C)CCc2ccccc2)c(OC)c1` (stereo not drawn) was -12.7% (inactive); that for `CC1(C)C=C2[C@H]3CC[C@@H]4[C@@]5(C)CCC(=O)C(C)(C)[C@@H]5CC[C@@]4(C)[C@]3(C)CC[C@@]2(C(=O)O)CC1` was -6.3% (inactive); that for `CN(C)S(=O)(=O)c1cccc(NC(=O)COC(=O)C2(c3ccccc3F)CCCC2)c1` was -3% (inactive).

Turning to `COc1cccc(NC(=O)N2CCCC2C(=O)NC2CCCCC2)c1` (stereo not drawn), the decrease of EGFP signal was -18.1% (inactive). The value for `CCCCn1c(N)c(N(CCOC)C(=O)c2oc3ccc(OC)cc3c2C)c(=O)[nH]c1=O` was 9.8% (inactive); that for `Cc1ccc(-c2nc(CSCC(=O)NC3CCN(Cc4ccccc4)CC3)c(C)o2)cc1` was -10% (inactive). The value for `Cn1c(SCc2ccc(F)cc2)nnc1-c1ccncc1` was -10.6% (inactive); that for `O=C(O)CCCCCCCCc1cn(CN2C(=O)c3ccccc3C2=O)nn1` was -13.1% (inactive). The value for `COc1cc(OC)cc(C(=O)NCCCn2ccnc2)c1` was 1.6% (inactive).

With `COc1ccc(OC)c(CCNC(=O)CCn2ccc3cc(S(=O)(=O)N4CCCC4)ccc32)c1`, the decrease of EGFP signal is 1% (inactive). The value for `CS/C(=C\C(=O)c1ccco1)Nc1ccccc1Cl` was -2.4% (inactive); that for `O=C1NC(=O)C(c2ccc(Cl)cc2)N1` (stereo not drawn) was -72.8% (inactive); that for `COc1ccc(NC2CCCN(C(=O)c3ccncc3)C2)cc1` (stereo not drawn) was -13.8% (inactive).

`COc1ccc(N2CCN(C(=O)c3cccs3)CC2)cc1`: the decrease of EGFP signal was -8% (inactive).

Turning to `Cc1cccc(N2Cc3ccccc3C2=NC(=O)c2ccc(Cl)nc2)c1`, the decrease of EGFP signal is -1.5% (inactive). The value for `CC(C(=O)c1ccc(-c2ccccc2)cc1)[n+]1cccc(Br)c1` (stereo not drawn) was -9.6% (inactive). The value for `CNC(=O)c1sc(NCc2ccccc2OC)nc1C` was -5% (inactive); that for `Cc1nn(C)c(Cl)c1CN1CCC(Oc2ccc(C(=O)N3CCCC3)cc2)CC1` was -12% (inactive); that for `Cc1ccc(C(=O)NC2CCN(C(=O)Nc3ccccc3Cl)CC2)cc1` was 5.4% (inactive). The value for `Nc1nnc2c(C(F)(F)F)nc3ccccc3n12` was -5.5% (inactive); that for `CN(C)CCN(C(=O)C1CCCCC1)c1nc2cc3c(cc2s1)OCO3` was -21.2% (inactive).

For `CNc1[nH]ncc1[N+](=O)[O-]`, the decrease of EGFP signal was 11.8% (inactive). The value for `O=C(CN1CCN(S(=O)(=O)c2ccc(Br)cc2)CC1)Nc1ccccc1C(=O)c1ccccc1` was -4.8% (inactive); that for `O=[N+]([O-])c1ccc2oc(-c3cccc(O)c3)nc2c1` was 7.6% (inactive).

Take `COc1ccc(CCNC(=O)CCc2cn(C)c3ccccc23)c(OC)c1`: the decrease of EGFP signal was -1.8% (inactive). As to `O=C(CCCCCn1c(=S)[nH]c2ccsc2c1=O)NC1CCCCC1`, the decrease of EGFP signal was 1.2% (inactive). The value for `COc1ccc(C(=O)C2CCCN(S(=O)(=O)c3cccc(C)c3)C2)c(C)c1` (stereo not drawn) was -15.7% (inactive).
